Measured values as given in PubChem BioAssay AID1159580 (chemical genetic matrix, 2015).
The whole screen tested about 5,500 compounds, of which about 2,000 (36%) were called active. About 18% were inconclusive and are not listed. No stated cut-off is given here; in the data, active means normalized growth mostly below about 0.91 (no sharp cut-off); inconclusive means no clear call, values can overlap the other calls; inactive means mostly above about 0.92. This is one part of the list.

Assay: chemical genetic growth profiling, strain panel (AID 1159580);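 further: tested at 20 µM; growth read once vehicle control cultures reached saturation at 30 °C; 1 = growth at the plate median or of vehicle wells; lower values mean less growth of the strain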
Settings: S. cerevisiae deletion strains, growth OD

Measured: normalized growth

NC(=O)C(=O)O
inactive: locus YAL013W, strain DEP1, active compounds read low 1.01 | locus YAL040C, strain CLN3, active compounds read low 1 | locus YCL061C, strain MRC1 (second series), active compounds read low 1 | locus YDR150W, strain NUM1, active compounds read low 1 | locus YDR363W, strain ESC2, active compounds read low 1.02 | locus YER002W, strain NOP16, active compounds read low 0.999 | locus YGR078C, strain PAC10, active compounds read low 0.994 | locus YMR307W, strain GAS1, active compounds read low 1 | locus YNL175C, strain NOP13, active compounds read low 1.01 | locus YNL197C, strain WHI3, active compounds read low 1 | locus YNL224C, strain SQS1, active compounds read low 1.01 | locus YOR083W, strain WHI5 (second series), active compounds read low 1.02 | locus YPL055C, strain LGE1, active compounds read low 1.01 | locus YPL241C, strain CIN2, active compounds read low 0.997
